Results filed as inconclusive are left out. The source made the active and inactive calls. Unless noted, the call rests on the fitted dose curve; in most records, active means well fitted curve in the direction sought with a large enough effect in the repeat runs; inconclusive means weak or mixed curves; inactive means no such curve, though single readings can be large; an effect the other way counts as inactive or inconclusive.
Columns and labels:
[1] = A CellTox Green Cytotoxicity Assay to monitor cytotoxicity in HepG2 cells - 8 hour (AID 1224890); further: nearly all actives have a fitted effect of over 45% in size; further: potency means the concentration at half of the fitted maximal effect
Summary of the method: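 Cytotoxicity was tracked as dead-cell DNA fluorescence in HepG2 cells treated with test compounds at 37 C; each time-point value comes from one kinetic series spanning 0, 8, 16, 24, 32 and 40 h.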

[2] = qHTS assay to identify small molecule antagonists of the estrogen receptor alpha (ER-alpha) signaling pathway using the BG1 cell line in the presence of 0.1 nM 17-beta-estradiol - cell viability counter screen (AID 1259241); further: nearly all actives have a fitted effect of over 40% in size
Summary of the method: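 Following 5 days in phenol red-free medium with charcoal-stripped serum, VM7Luc4E2 cells received test compounds alongside 0.1 nM 17beta-estradiol (final) at 37C for 22 hr. Live cells were then quantified via protease-substrate fluorescence.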

[3] = qHTS assay to identify small molecule antagonists of the androgen receptor (AR) signaling pathway using the MDA cell line in the presence of 0.5 nM R1881 - cell viability counter screen (AID 1259242); further: nearly all actives have a fitted effect of over 45% in size
Summary of the method: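 Cells seeded at 3,000/well and allowed 5 hr at 37C, 0% CO2 before compound transfer and R1881 (0.5 nM final) addition; 16 hr later, live-cell protease fluorescence indicated cytotoxicity.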

[4] = target: Estrogen receptor (Homo sapiens) (UniProt P03372); assay: qHTS assay to identify small molecule antagonists of the estrogen receptor alpha (ER-alpha) signaling pathway using the BG1 cell line in the presence of 0.1 nM 17-beta-estradiol (AID 1259244); further: nearly all actives have a fitted effect of over 50% in size
Estrogen receptor (Homo sapiens), sequence (P03372 whole entry, looked up): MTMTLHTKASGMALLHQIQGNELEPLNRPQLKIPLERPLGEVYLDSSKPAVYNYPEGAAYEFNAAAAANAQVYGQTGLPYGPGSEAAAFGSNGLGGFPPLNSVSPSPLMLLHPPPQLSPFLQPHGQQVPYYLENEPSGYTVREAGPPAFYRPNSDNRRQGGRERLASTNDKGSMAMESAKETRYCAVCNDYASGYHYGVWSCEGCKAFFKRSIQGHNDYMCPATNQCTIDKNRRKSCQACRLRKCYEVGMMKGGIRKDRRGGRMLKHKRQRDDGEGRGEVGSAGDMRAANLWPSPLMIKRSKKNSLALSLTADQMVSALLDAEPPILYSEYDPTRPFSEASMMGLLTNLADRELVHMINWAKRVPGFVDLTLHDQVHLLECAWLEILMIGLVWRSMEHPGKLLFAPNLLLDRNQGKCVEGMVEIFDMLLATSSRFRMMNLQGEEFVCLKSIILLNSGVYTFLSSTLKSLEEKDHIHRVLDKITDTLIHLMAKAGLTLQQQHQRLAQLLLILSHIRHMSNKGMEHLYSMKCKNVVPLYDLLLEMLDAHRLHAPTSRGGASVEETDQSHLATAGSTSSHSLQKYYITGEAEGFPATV
Summary of the method: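 Luciferase signal from VM7Luc4E2 ERE-reporter cells, co-dosed with test compound and 0.1 nM final 17beta-estradiol for 22 h, read with ONE-Glo.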

[5] = qHTS assay to identify small molecule phospholipidosis (PLD) inducers (AID 1259344; active means well fitted curve in the direction sought with a large enough effect; an effect the other way counts as inactive or inconclusive)
Summary of the method: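 Cells (HepG2, 900 per well) attach for 4 h, receive LipidTOX Red and compound together, incubate 24 h at 37 C, are fixed 30 min with paraformaldehyde/Hoechst, then imaged at one site per well.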

[6] = qHTS assay to identify small molecule HDAC inhibitors - cell viability counter screen (AID 1259365); further: series mostly up to about 92 µM; nearly all actives have a fitted effect of over 50% in size
Summary of the method: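 HCT-116 wild-type, overnight attachment; 2hr drug exposure, 37C; CellTiter-Glo luminescent ATP readout after 30min RT.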

[7] = qHTS assay to identify small molecule antagonists of the sonic hedgehog signaling (Shh) pathway - cell viability counter screen (AID 1259367); further: nearly all actives have a fitted effect of over 55% in size
Summary of the method: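 Cytotoxicity was assessed in parallel with Shh reporter activity by measuring live-cell protease fluorescence (CellTiter-Fluor) in NIH/3T3 cells stably carrying Gli1-Luc, treated with compound under conditioned medium stimulation for 23 hr plus 1 hr reagent incubation.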

[8] = qHTS assay to identify small molecule agonists of the sonic hedgehog signaling (Shh) pathway (AID 1259368; calls by dose curve;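 further: NIH/3T3-derived 3T3Gli1-Luc cells carrying a stable Gli1-driven firefly luciferase reporter; series mostly up to about 92 µM; nearly all actives have a fitted effect of over 15% in size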)
Summary of the method: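 Following a 24 hr incubation with DMSO-dissolved compounds at 37 C, 5% CO2, Gli1-Luc NIH/3T3-derived cells received luciferase reagent for 30 min at room temperature prior to luminescence measurement.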

[9] = qHTS assay to identify small molecule antagonists of the sonic hedgehog signaling (Shh) pathway (AID 1259369; calls by dose curve; further: nearly all actives have a fitted effect of over 45% in size)
Summary of the method: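 Read-out is luminescence from a firefly luciferase gene controlled by the Gli1 response element, in 3T3Gli1-Luc cells pre-incubated 4hr then exposed to compounds and conditioned medium for 24hr.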

[10] = target: Estrogen receptor beta (Homo sapiens) (UniProt Q92731); assay: qHTS assay to identify small molecule agonists of the estrogen receptor beta (ER-beta) signaling pathway (AID 1259377; active means well fitted activation curve with a large enough effect in the signal ratio in the repeat runs, not every such curve was filed as active; the % refers to the signal ratio)
Estrogen receptor beta (Homo sapiens), sequence (Q92731 whole entry, looked up): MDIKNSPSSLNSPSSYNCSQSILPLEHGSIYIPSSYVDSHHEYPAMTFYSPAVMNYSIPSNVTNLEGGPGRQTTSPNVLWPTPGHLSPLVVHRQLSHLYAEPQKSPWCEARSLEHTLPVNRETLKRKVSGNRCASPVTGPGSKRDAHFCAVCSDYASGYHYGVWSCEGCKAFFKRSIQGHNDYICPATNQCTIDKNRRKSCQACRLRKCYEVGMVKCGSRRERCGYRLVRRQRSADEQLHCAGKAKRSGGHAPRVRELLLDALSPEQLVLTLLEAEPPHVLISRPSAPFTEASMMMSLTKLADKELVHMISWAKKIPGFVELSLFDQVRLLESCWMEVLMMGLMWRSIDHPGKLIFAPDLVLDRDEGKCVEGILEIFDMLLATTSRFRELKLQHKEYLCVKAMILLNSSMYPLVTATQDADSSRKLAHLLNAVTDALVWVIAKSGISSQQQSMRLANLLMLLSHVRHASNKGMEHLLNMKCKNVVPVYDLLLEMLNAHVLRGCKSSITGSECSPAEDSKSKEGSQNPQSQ
Summary of the method: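 qHTS in ER-beta-UAS-bla HEK293T cells: 6 hr settling, then 16 hr compound at 37C, then LiveBLAzer substrate 2 h at RT before fluorescence reading.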

[11] = target: Estrogen receptor beta (Homo sapiens) (UniProt Q92731); assay: qHTS assay to identify small molecule antagonists of the estrogen receptor beta (ER-beta) signaling pathway (AID 1259378; active means well fitted inhibition curve with a large enough effect in the signal ratio in the repeat runs, not every such curve was filed as active; the % refers to the signal ratio)
Summary of the method: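 ER-beta-UAS-bla HEK293T (GripTite) cells in 2% charcoal-stripped FBS medium were preincubated 6 hr at 37C, dosed with compound, then stimulated with 1 nM E2 (final) for 16 hr; beta-lactamase reporter read by B/G FRET fluorescence after 2 hr substrate loading.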

[12] = qHTS assay to identify small molecule agonists of the androgen receptor (AR) signaling pathway in the presence of an antagonist - cell viability counter screen (AID 1259379);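 further: MDA-kb2 human breast cancer cells carrying an MMTV luciferase reporter; series mostly up to about 92 µM; nearly all actives have a fitted effect of over 25% in size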
Summary of the method: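 Each compound was tested at 15 concentrations on MDA-kb2 cells in the presence of 3.0uM nilutamide. Viability was measured by CellTiter-Fluor fluorescence after a 16 hr incubation at 37C in a CO2-free atmosphere.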

[13] = qHTS assay to identify small molecule agonists of the estrogen receptor beta (ER-beta) signaling pathway - cell viability counter screen (AID 1259380); further: nearly all actives have a fitted effect of over 30% in size
Summary of the method: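 Compounds dissolved in DMSO were pin-transferred onto ER-beta-UAS-bla HEK293T cells that had settled 6 hr, and exposure ran 16 hr at 37C. Following the reporter read, CellTiter-Glo luminescence after 30 min at room temperature indicated cytotoxicity.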

[14] = qHTS assay to identify small molecule antagonists of the estrogen receptor beta (ER-beta) signaling pathway - cell viability counter screen (AID 1259382); further: series mostly up to about 92 µM; nearly all actives have a fitted effect of over 55% in size
Summary of the method: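 CellTiter-Glo ATP luminescence measured after the LiveBLAzer read in the same wells; ER-beta-UAS-bla HEK293T cells, 16 hr compound treatment with 1nM 17-beta-estradiol agonist at 37C, 5% CO2.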

[15] = target: Estrogen receptor (Homo sapiens) (UniProt P03372); assay: qHTS assay to identify small molecule agonists of the estrogen receptor alpha (ER-alpha) signaling pathway in the presence of an antagonist (AID 1259383; calls by dose curve; further: top concentration of the series differs between compounds; nearly all actives have a fitted effect of over 15% in size)
Summary of the method: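 Luminescent ERE-luciferase reporter, VM7Luc4E2 cells (endogenous ER-alpha); 10.0nM ICI-182,780 final; 15-point compound titration; 22hr at 37C; ONE-Glo, 30min RT.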

[16] = qHTS assay to identify small molecule agonists or antagonists of the thyroid stimulating hormone receptor (TSHR) signaling pathway - wild type cell line counter screen (AID 1259384; calls by dose curve)
Summary of the method: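 Wild-type HEK293 cells were plated 18 h at 37 C/5% CO2, pin-dosed with compound plus Ro20-1724 medium, held 30 min at room temperature, then given cAMP-d2 and anti-cAMP-cryptate; fluorescence was read after 1 h. Fifteen concentrations, triplicate.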

[17] = qHTS assay to identify small molecule HDAC inhibitors (AID 1259364); further: potency means the concentration at half of the fitted maximal effect;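 further: wild-type HCT-116 cells with endogenous class I/II HDAC activity; nearly all actives have a fitted effect of over 45% in size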; on activity change, negative = inhibition: top concentration of the series differs between compounds
Summary of the method: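 HCT-116 wt cells, 1,500/well, overnight attach. Compounds (DMSO) 2 h, 37 °C. HDAC-Glo I/II, 30 min RT. Luminescence.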

[18] = qHTS assay to identify small molecule agonists of the sonic hedgehog signaling (Shh) pathway - cell viability counter screen (AID 1259366); further: nearly all actives have a fitted effect of over 50% in size
Summary of the method: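 Compounds in DMSO were pin-transferred onto 3T3 Gli1-Luc cells that had settled 4hr; plates then stood 24hr at 37C and 5% CO2. One hour before the end, CellTiter-Fluor was added and fluorescence recorded.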
On the % scale 0 is the no-effect control and ±100 the full control effect.

CCN(CC)S(=O)(=O)c1ccc(C(=O)O)cc1
inactive: Potency [1] | outcome [2] | outcome [3] | outcome [4] | Potency [5] | outcome [6] | outcome [7] | Potency [8] | Potency [9] | outcome [10] | Potency [11] | Potency [12] | Potency [13] | Potency [14] | Potency [15] | outcome [16]

Cc1cc(C)cc(OCC2CNC(=O)O2)c1 (configuration not stated)
inactive: Potency [1] | outcome [2] | outcome [3] | outcome [4] | Potency [5] | Potency [17] | outcome [6] | Potency [18] | outcome [7] | Potency [8] | Potency [9] | Potency [12] | Potency [13] | Potency [14] | Potency [15]

O=C(O)C1CCC1
inactive: Potency [1] | outcome [2] | outcome [3] | outcome [4] | Potency [17] | outcome [6] | Potency [18] | outcome [7] | Potency [8] | outcome [10] | Potency [11] | Potency [12] | Potency [13] | Potency [14] | Potency [15] | outcome [16]

Nc1nc2c(ncn2CCC(CO)CO)c(=O)[nH]1
inactive: Potency [1] | outcome [2] | outcome [3] | outcome [4] | Potency [5] | Potency [17] | outcome [6] | outcome [7] | Potency [8] | Potency [9] | outcome [10] | Potency [11] | Potency [12] | Potency [13] | Potency [14] | Potency [15] | outcome [16]

CCN(CC)C(=O)c1ccc(O)c(OC)c1
inactive: Potency [1] | outcome [2] | outcome [3] | outcome [4] | Potency [5] | Potency [17] | outcome [6] | Potency [18] | outcome [7] | Potency [8] | outcome [10] | Potency [12] | Potency [13] | Potency [14] | outcome [16]

CCCCc1ccc(N)cc1
inactive: Potency [1] | outcome [2] | outcome [3] | outcome [4] | Potency [17] | outcome [6] | Potency [18] | outcome [7] | Potency [8] | outcome [10] | Potency [11] | Potency [12] | Potency [13] | Potency [14] | Potency [15] | outcome [16]

CC(C)(C)CC(C)(C)N
inactive: Potency [1] | outcome [2] | outcome [3] | outcome [4] | Potency [17] | outcome [6] | Potency [18] | outcome [7] | Potency [8] | Potency [9] | outcome [10] | Potency [11] | Potency [12] | Potency [13] | Potency [14] | Potency [15] | outcome [16]

CC(C)(O)c1ccccc1
inactive: Potency [1] | outcome [2] | outcome [3] | outcome [4] | Potency [17] | outcome [6] | Potency [18] | outcome [7] | Potency [8] | Potency [9] | outcome [10] | Potency [11] | Potency [12] | Potency [13] | Potency [14] | Potency [15]

Fc1ccccc1-c1ccccc1
inactive: Potency [1] | outcome [2] | outcome [3] | outcome [4] | Potency [17] | outcome [6] | Potency [18] | outcome [7] | Potency [8] | Potency [9] | outcome [10] | Potency [11] | Potency [12] | Potency [13] | Potency [14] | Potency [15] | outcome [16]

NCCNC(=O)c1ccc(Cl)cn1
inactive: Potency [1] | outcome [2] | outcome [3] | outcome [4] | Potency [5] | Potency [17] | outcome [6] | Potency [18] | outcome [7] | Potency [8] | Potency [9] | Potency [12] | Potency [13] | Potency [14] | outcome [16]

CCCCCCCCCCCl
inactive: Potency [1] | outcome [2] | outcome [3] | outcome [4] | Potency [17] | outcome [6] | Potency [18] | outcome [7] | Potency [8] | Potency [9] | Potency [12] | Potency [13] | Potency [14] | Potency [15]

CCCCCOC(=O)Nc1nc(=O)n([C@@H]2O[C@H](C)[C@@H](O)[C@H]2O)cc1F
inactive: Potency [1] | outcome [2] | outcome [3] | outcome [4] | Potency [5] | outcome [6] | Potency [18] | outcome [7] | Potency [8] | Potency [9] | outcome [10] | Potency [11] | Potency [12] | Potency [13] | Potency [14] | Potency [15] | outcome [16]

Cn1ccc2cc3c(cc21)CCN3C(=O)Nc1cccnc1
active: Potency [17] 11.6 µM
inactive: cytotoxicity increase [1] -6.36% [at 15.8 µM] | activity change, negative = cytotoxicity [2] -4.26% [at 19 µM] | viability change, negative = cytotoxic [3] -1.94% [at 19 µM] | activity change, negative = inhibition [4] 76.4% [at 19 µM] | Potency [5] | activity change, negative = cytotoxicity [6] -0.0806% [at 19 µM] | viability change, negative = cytotoxic [7] 4.69% [at 19 µM] | activity change [8] 11% [at 18.9 µM, hits give high values] | activity change, negative = inhibition [9] 1.03% [at 19 µM] | activation [10] -2.3% [at 19 µM] | activity change, negative = cytotoxicity [12] 2.26% [at 19 µM] | activity change, negative = cytotoxicity [14] -14.8% [at 19 µM] | activation [15] 12% [at 19 µM] | cAMP activity change [16] -0.339% [at 18.9 µM]

CCN1CCCC(OC(=O)C(c2ccccc2)c2ccccc2)C1 (configuration not stated)
inactive: Potency [1] | outcome [2] | outcome [3] | outcome [4] | Potency [5] | Potency [17] | outcome [6] | Potency [18] | outcome [7] | Potency [8] | outcome [10] | Potency [11] | Potency [12] | Potency [14] | outcome [16]

Nc1ccn(C2CO[C@H](CO)O2)c(=O)n1 (some centres not stated)
inactive: outcome [2] | outcome [3] | outcome [4] | PLD induction [5] 4.48% [at 7.66 µM] | Potency [17] | outcome [6] | Potency [18] | outcome [7] | Potency [8] | outcome [10] | Potency [11] | Potency [12] | Potency [13] | Potency [14] | Potency [15] | outcome [16]
active: Potency [1] 19 µM

O=C(O)c1ccccc1S
inactive: Potency [1] | outcome [2] | outcome [3] | outcome [4] | Potency [5] | outcome [6] | Potency [18] | outcome [7] | Potency [8] | Potency [11] | Potency [12] | Potency [13] | Potency [14] | Potency [15]
